Assay outcomes deposited in PubChem BioAssay by National Center for Advancing Translational Sciences (NCATS).
Only some compounds are listed: those with a hit (about 19% of all), similar ones and a draw of the others.
ASM inhibitor = Inhibitors of Secretory Acid Sphingomyelinase (S-ASM): qHTS; 340,000 compounds, 0.006% hits; placental ASM, HMU-PC fluorogenic substrate, 60 min; Potency, µM (series often up to 57.5 µM), for the others: top-dose activity change, negative = inhibition, usual class: inhibitors; further: potency means the concentration at half of the fitted maximal effect
Target sequence (P17405 47-631 limits assumed): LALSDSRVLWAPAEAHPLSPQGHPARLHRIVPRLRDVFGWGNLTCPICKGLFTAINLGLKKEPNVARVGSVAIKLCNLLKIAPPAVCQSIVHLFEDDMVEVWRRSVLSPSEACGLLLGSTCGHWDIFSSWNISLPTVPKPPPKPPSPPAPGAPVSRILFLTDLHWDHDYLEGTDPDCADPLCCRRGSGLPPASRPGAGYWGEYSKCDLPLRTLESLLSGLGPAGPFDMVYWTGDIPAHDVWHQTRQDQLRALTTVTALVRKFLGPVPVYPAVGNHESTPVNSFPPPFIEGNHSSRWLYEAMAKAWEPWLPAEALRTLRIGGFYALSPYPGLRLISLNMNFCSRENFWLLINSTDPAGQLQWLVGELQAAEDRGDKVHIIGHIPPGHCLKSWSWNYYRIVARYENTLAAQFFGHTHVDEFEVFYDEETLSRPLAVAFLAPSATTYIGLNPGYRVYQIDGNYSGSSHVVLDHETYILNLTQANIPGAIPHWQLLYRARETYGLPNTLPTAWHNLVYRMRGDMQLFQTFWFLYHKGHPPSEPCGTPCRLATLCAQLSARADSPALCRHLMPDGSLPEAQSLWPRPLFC
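Steps: dispense placental human ASM, pin compound, wait 10 min at room temperature, add HMU-PC0 substrate at 9 uM final, incubate 60 min at 37 °C, add stop solution raising pH to 10, read fluorescence.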
TDP1 cell CPT = qHTS for Inhibitors of human tyrosyl-DNA phosphodiesterase 1 (TDP1): qHTS in cells in presence of CPT. chicken DT40 Tdp1-/-;hTDP1 cells + 20 nM CPT, ATP luminescence, 48 h. Potency, µM (top dose mostly 46.2 µM), for the others: top-dose activity change, negative = growth inhibition, actives largely listed as inhibitors. 420,000 compounds, 12% hits. AID 686979, 2013; further: potency means the concentration at half of the fitted maximal effect; on the % scale 0 is the no-effect control and ±100 the full control effect; nearly all actives have a fitted effect of over 55% in size
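Cell growth measured by CellTiter-Glo luminescence after a minimum 48 h, 37 C compound exposure with 20 nM CPT in Tdp1-knockout DT40 cells stably expressing hTDP1, seeded 400/well; qHTS titration format.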
TGFb inhibitor = qHTS for Inhibitors of TGF-b. HepG2 CAGA-GFP TGF-b/SMAD3 reporter, GFP fluorescence, 18 h; TGF-beta stimulated, 500 pg/mL final. Potency, µM (series often up to 46.1 µM), inactives show at the top dose activity, negative = inhibition, actives largely listed as inhibitors. 410,000 compounds, 1.2% hits. AID 588855, 2011; further: potency means the concentration at half of the fitted maximal effect; on the % scale 0 is the no-effect control and ±100 the full control effect; nearly all actives have a fitted effect of over 65% in size
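Read-out: total well GFP (ex488/em500-530) summed from mean per-cell fluorescence. Cells: HEPG2 CAGA-GFP, 1% FBS DMEM, 18 h at 37 degrees C with 500 pg/mL final TGF-beta. Unstimulated wells served as the full-inhibition control; stimulated DMSO wells = 0%.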
IL1B secr inh = qHTS for Inhibitors of Inflammasome Signaling: IL-1-beta AlphaLISA Primary Screen; activity change, % at 57.5 µM; THP-1 LPS/ATP IL-1B secretion, AlphaLISA, 16 h; hits give low values; 360,000 compounds, 4.7% hits; in the data active means activity change below about -50%; inconclusive means mostly about -30% to -49%; further: on the % scale 0 is the no-effect control and ±100 the full control effect
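Secreted IL-1B measured by AlphaLISA bead assay after 16 h compound exposure of THP-1 cells; compounds (final up to 57.5 uM) added 1 h before LPS (250 ng/mL) and ATP (1.25 mM) stimulation; lower signal means less secretion.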
HepG2 tox = qHTS for Inhibitors of TGF-b: Cytotox Counterscreen | HepG2 CAGA-GFP viability, ATP luminescence, 18 h | Potency, µM (doses to about 46.1 µM), inactives show at the top dose activity change, negative = cytotoxicity, usual class: cytotoxic | 410,000 compounds, 0.76% hits | AID 588856, 2011; further: potency means the concentration at half of the fitted maximal effect
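CellTiter-Glo luminescence gave cytotoxicity after 18 hours at 37 degrees C. The cells were HepG2 CAGA-GFP in 1% FBS DMEM, stimulated with 500 pg/mL TGF-beta after compound addition. %Activity was normalised to no-cell wells (complete cell-killing) and DMSO (no toxicity), and curves were fitted and classified.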
TDP1 cell noCPT = qHTS for Inhibitors of human tyrosyl-DNA phosphodiesterase 1 (TDP1): qHTS in cells in absence of CPT. Potency, µM (titrated, usually from 46.2 µM), inactives show at the highest dose activity change, negative = growth inhibition, most hits filed as inhibitors. 420,000 compounds, 15% hits. DT40 Tdp1-/- hTDP1 cells, no CPT, ATP luminescence, 48 h; further: potency means the concentration at half of the fitted maximal effect; on the % scale 0 is the no-effect control and ±100 the full control effect; nearly all actives have a fitted effect of over 55% in size
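Chicken DT40 Tdp1-/- cells stably complemented with human TDP1 were seeded at 400 cells/well with DMSO in place of 20 nM camptothecin. After compound pinning, cells grew at least 48 hr at 37 °C; viability read by CellTiter-Glo luminescence.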
An asterisk follows results filed as active; ? = inconclusive; · = not tested or not shown; [ ] = dose if it differs, or a comment. Unless noted, the call rests on the fitted dose curve; in most records, active means well fitted curve in the direction sought with a large enough effect; inconclusive means small, poorly fitted or top-dose-only effect, or another doubt; inactive means no such curve, though single readings can be large; an effect the other way counts as inactive or inconclusive.

SMILES	ASM inhibitor	TDP1 cell CPT	TGFb inhibitor	IL1B secr inh	HepG2 tox	TDP1 cell noCPT
Cc1ccc2nc(NC(=O)CSc3nccn3Cc3ccccc3)sc2c1	·	25.9µM*	?	·	-18.2%	?
O=C(c1ccc(S(=O)(=O)N2CCCCC2)cc1)N1CCc2ccccc2C1	-2.1%	?	-31.3%	-23.7	-1.8%	?
CCC[N+](CC#Cc1ccccc1)(CCC)CC(=O)OC	-0.1%	?	-1.1%	28.0	-17.8%	4.3%
Cc1nc2c3ccccc3nc(NNC(=O)CCC(=O)N3CCN(c4cccc(Cl)c4)CC3)n2n1	·	?	?	·	-27.2%	?
COC(=O)c1cc(NS(=O)(=O)c2ccc(N3CCOCC3)c(NC(C)=O)c2)cc(C(=O)OC)c1	-0.1%	33.5%	5.8%	38.8	12.7%	20.0%
O=C(CC(=O)c1c(F)cccc1Cl)c1ccccc1O	0.3%	?	?	6.8	-24.6%	11.6µM*
NCCc1c(-c2ccccc2)n(-c2ccccc2)c2ccccc12	-6.4%	?	?	-97.1*	20µM*	?
Cc1nc(N)sc1C(=O)NN	1.6%	13.0%	-12.1%	·	7.1%	-6.0%
Cc1ccc(C)c(NC(=O)CCCn2c(C)c3cnn(-c4ccccc4)c(=O)c3c2C)c1	·	18.4µM*	?	·	-10.6%	?
O=C1Cc2ccccc2Sc2cc(OCCCN3CCCCC3)ccc21	20.1%	?	-6.3%	0.0	-13.4%	?
Cc1cccc(NC(=O)Nc2ccccn2)c1C	-0.5%	-23.3%	13.4%	24.6	-1.2%	7.7%
O=C(COC(=O)c1ccc(O)cc1O)Nc1cc(-c2ccccc2)nn1-c1ccccc1	?	?	-9.1%	-57.7*	-21.7%	18.4µM*
CC(C)c1nc2oc3c(NCC4CCCO4)ncnc3c2c2c1CCC2 (stereo not drawn)	-1.7%	25.9µM*	-29.3%	-11.1	-13.8%	16.4µM*
CN(C)S(=O)(=O)c1ccc(C(=O)NCCSc2c(-c3ccc(Br)cc3)[nH]c3ccccc23)cc1	·	4.11µM*	?	·	-26.4%	2.31µM*
CCCc1ncc(CN2CCCCC2C(=O)Nc2ccc(Oc3ccccc3)nc2)cn1 (stereo not drawn)	0.2%	-24.7%	-4.8%	8.6	6.0%	-21.1%
CCOCCCn1c(SCC(=O)NCc2ccccc2)nc2c(sc3ccccc32)c1=O	·	-25.9%	-5.3%	·	-32.6%	?
CC(=O)Nc1cccc(NC(=O)CSc2ncc(-c3ccc(Cl)cc3)n2Cc2ccco2)c1	?	20.6µM*	-12.5%	-22.4	-46.4%	20.6µM*
CC1=C(C(=O)Nc2ccc(C)cc2C)C(c2cccs2)n2nc(SCc3ccc(Cl)cc3)nc2N1 (stereo not drawn)	·	10.3µM*	9.3%	·	2.0%	11.6µM*
CC(C)CCNC(=O)C1CC(c2ccc(C(F)(F)F)cc2)=NO1 (stereo not drawn)	6.1%	?	11.2%	4.8	-1.9%	?
CN(CCc1ccccc1)C(=O)c1cccc(NC(=O)Cc2cccc(NC(=O)C3CCN(C(=O)C4CCCCC4)CC3)c2)c1	-3.0%	?	-27.2%	5.7	-0.4%	?
Cc1ccc([C@H]2N[C@]3(CCCN(CC4CCCCC4)C3=O)[C@H]3C(=O)N(C)C(=O)[C@@H]23)cc1	·	?	2.1%	-14.8	-2.3%	-27.4%
Cc1ccc(O)c(CP(=O)(c2ccccc2)c2ccccc2)c1	-3.2%	?	1.1%	-6.8	10.5%	?
COc1cccc(C2=CC(c3ccc(N(C)C)cc3)n3nnnc3N2)c1 (stereo not drawn)	45.8%	20.6µM*	4.0%	-3.4	-29.8%	13µM*
COc1ccc(NC(=O)CSc2c3c(nc4ccccc24)CCC3)cc1Cl	·	0.581µM*	-4.7%	·	-6.7%	-72.7%
Cc1ccc(OCC(=O)NCCNC(=O)c2cnccn2)cc1	22.4%	-3.6%	5.5%	19.2	8.0%	-28.5%
SMILES	ASM inhibitor	TDP1 cell CPT	TGFb inhibitor	IL1B secr inh	HepG2 tox	TDP1 cell noCPT
Cc1ncc2c(c1CNC(=O)c1cncs1)CCN(C(=O)c1ccc(C(F)(F)F)cc1)C2	·	-15.1%[9.04 µM]	·	·	·	-14.4%
O=C(NC(=S)Nc1ccc(CN2CCOCC2)cc1)c1ccc(-c2ccc(Cl)cc2)o1	-16.6%	?	-4.2%	0.0	-3.1%	?
CC(C)(C)c1cc(C(=O)O)n(Cc2ccc(Cl)cc2Cl)n1	3.2%	14.6µM*	2.5%	22.7	-3.0%	-13.1%
Cc1ccc(NC(=O)Cn2c(O)c(N=NS(=O)(=O)c3ccc(C)cc3)c3ccccc32)cc1	?	?	-11.5%	-5.3	0.9%	14.6µM*
COc1ccccc1NC(=O)CSc1oc(-c2ccccc2)nc1S(=O)(=O)c1ccccc1	·	20.6µM*	-4.1%	·	-8.1%	16.4µM*
COc1cccc(-c2ccc(NC(=O)C3CCCN(Cc4cnn(C(C)C)c4)C3)cc2)c1 (stereo not drawn)	-2.8%	23.1µM*	?	-78.7*	-61.9%	?
COc1ccccc1NC(CC(=O)c1ccccc1)C(=O)OCC(=O)c1ccc(Br)cc1 (stereo not drawn)	0.3%	?	23.9%	5.1	-22.8%	?
COCCn1c(C)cc(C2=NNC(=NC3CC3)SC2)c1C	2.1%	?	8.3%	-2.5	10µM*	?
Cc1ccc(CSCC(=O)Nc2cc(S(=O)(=O)N3CCOCC3)ccc2OC(C)C)cc1	-5.9%	?	-39.7%	-6.1	-14.0%	23.1µM*
C/C(=N\NC(=O)c1cc2ccccc2cc1O)c1cccs1	-5.2%	-21.1%	3.1%	-50.4*	-33.9%	13µM*
CC(C)(C)c1cc(CNC2CS(=O)(=O)C[C@@H]2O)cc(C(C)(C)C)c1O (stereo partly drawn)	-2.1%	14.6µM*	-14.0%	-1.6	-25.5%	16.4µM*
C=CCn1c(C)cc(C2=NNC(=NC(C)(C)C)SC2)c1C	3.2%	?	-10.9%	-76.9*	-5.9%	?
CCOc1ccc(Nc2nc(Cc3nnc(SCC(=O)N(CC)CC)n3C)cs2)cc1	4.4%	-16.3%	?	-2.1	20µM*	-28.3%
COC(=O)C1CC(=O)c2ccsc2C1 (stereo not drawn)	-0.4%	-16.1%	0.1%	12.0	10.0%	16.0%
Cc1ccc(SCC(=O)Nc2ccccc2N2CCOCC2)cc1	13.5%	?	0.9%	21.9	-1.7%	?
